Results on eight compounds are retold here after PubChem BioAssay (EPA / NIEHS).

Calls of active or inactive are those of the source. How the source made its calls: active means hit-call score of the fitted dose curve at least 0.9, where 1 is the maximum; inactive means score below 0.9.

Assay [1] has as its target Bile acid receptor (Homo sapiens) (UniProt Q96RI1). As to the kind of experiment: ATG_IR1_CIS: Attagene CIS-FACTORIAL HepG2 Assay for human Nuclear Receptor Subfamily 1 Group H Member 4 (NR1H4), IR1 submotif (AID 2282946). To be noted: IR1 reporter transcription, actives raise or lower the signal. The essentials:
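Cells (human HepG2) carry transiently transfected cis-promoter reporter transcription units. Compounds are incubated 24 h, total RNA is reverse-transcribed and amplified, and labelled fragments are resolved by capillary electrophoresis. Curves use DMSO as baseline.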

Assay [2] can be described thus: ATG_ISRE_CIS: Attagene CIS-FACTORIAL HepG2 Assay for human Interferon Regulatory Factor 1 (IRF1) binding to an Interferon-Stimulated Response Element (ISRE) (AID 2282948). To be noted: HepG2 ISRE cis-reporter (Attagene), mRNA transcription readout; actives raise or lower the signal. In outline: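 HepG2 cells transiently transfected with multiplexed cis-promoter reporter units; after 24 h compound exposure, reporter mRNA quantified by RT-PCR, FAM labelling, HpaI digestion and capillary electrophoresis. Bidirectional fit versus DMSO baseline.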

Assay [3] in a line: ATG_M_32_CIS: Attagene CIS-FACTORIAL HepG2 Assay for M32 Transcription Factor (Internal Marker) (AID 2282949).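 Further: background control marker of the multiplexed CIS panel rather than a real target.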 Particulars: HepG2 Attagene cis-factorial M32 reporter, mRNA; actives raise or lower the signal. In outline: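 Internal background marker read-out: RT-PCR/capillary electrophoresis fluorescence of reporter transcripts from transiently transfected HepG2 cells after 24 h chemical exposure. Activity fitted bidirectionally relative to DMSO negative control.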

Assay [4] in a line: ATG_M_06_CIS: Attagene CIS-FACTORIAL HepG2 Assay for M06 Transcription Factor (Internal Marker) (AID 2282950). Particulars: HepG2 Attagene CIS-FACTORIAL M06 internal marker reporter; actives raise or lower the signal. The essentials:
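Internal background marker within multiplexed cis-reporter HepG2 system. Cells transiently transfected, dosed 24 h; reporter mRNA measured by RT-PCR, HpaI digestion and capillary electrophoresis. Bidirectional fit relative to DMSO.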

The target in assay [5] is Hypoxia-inducible factor 1-alpha (Homo sapiens) (UniProt Q16665). Put plainly: ATG_HIF1a_CIS: Attagene CIS-FACTORIAL HepG2 Assay for human Hypoxia Inducible Factor 1 (HIF1A) (AID 2282951). To be noted: HepG2 Attagene cis-factorial HIF1a reporter transcription; actives raise or lower the signal. The essentials: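 HepG2, transient cis-reporter library, 24 h dosing. RNA → RT (oligo dT) → PCR → 6-FAM primer extension → HpaI → CE. Bidirectional curve fit vs DMSO.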

The target of assay [6] is Hepatocyte nuclear factor 6 (Homo sapiens) (UniProt Q9UBC0). Put plainly: ATG_HNF6_CIS: Attagene CIS-FACTORIAL HepG2 Assay for human Hepatocyte Nuclear Factor 6 (HNF6) (AID 2282952). To be noted: HepG2 Attagene cis-factorial HNF6 reporter transcription; actives raise or lower the signal. In outline: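 Cells are HepG2 carrying transiently transfected cis-promoter reporter units. Treatment lasts 24 h, after which reporter transcripts are reverse-transcribed, amplified, FAM-labelled and sized by capillary electrophoresis. DMSO serves as baseline.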

In assay [7] the target is Heat shock factor protein 1 (Homo sapiens) (UniProt Q00613). As to the kind of experiment: ATG_HSE_CIS: Attagene CIS-FACTORIAL HepG2 Assay for human Heat Shock Transcription Factor 1 (HSE) (AID 2282953). Particulars: HepG2 HSE cis-reporter, Attagene RNA transcription; actives raise or lower the signal. The essentials: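 HepG2 cells transfected with cis-promoter reporter units sensing endogenous transcription factor activity; reporter mRNA quantified 24 h post-dose by RT-PCR and capillary electrophoresis of 6-FAM-labelled products. Bidirectional fitting against DMSO.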

Assay [8] is described as follows: ATG_MRE_CIS: Attagene CIS-FACTORIAL HepG2 Assay for human Metal Responsive Element (MRE) (AID 2282954). To be noted: HepG2 MRE cis-reporter transcription, Attagene multiplex; actives raise or lower the signal. The essentials: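 After a 24 h chemical exposure, transiently transfected HepG2 cells yield RNA whose reporter sequences are amplified, FAM-labelled and sized by capillary electrophoresis. Curves are fitted bidirectionally relative to DMSO.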

Assay [9] is described as follows: ATG_PBREM_CIS: Attagene CIS-FACTORIAL HepG2 Assay for human Phenobarbital-responsive Enhancer Module (PBREM) (AID 2282955). Particulars: HepG2 PBREM cis-reporter, Attagene multiplexed transcription; actives raise or lower the signal. In outline: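 HepG2, transient MRTU transfection, 24 h dosing; RNA → oligo(dT) RT → PCR → 6-FAM extension → HpaI → CE. Bidirectional fit vs DMSO.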

Assay [10] addresses Paired box protein Pax-6 (Homo sapiens) (UniProt P26367). As to the kind of experiment: ATG_Pax6_CIS: Attagene CIS-FACTORIAL HepG2 Assay for human Paired Box 6 (PAX6) (AID 2282956). To be noted: HepG2 CIS-FACTORIAL PAX6 reporter transcription, RNA readout; actives raise or lower the signal. In outline:
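HepG2 cells transiently transfected with multiplexed cis-promoter reporter units (endogenous TF activity) were dosed for 24 h. Reporter mRNA was quantified by RT-PCR, 6-FAM labeling, HpaI digestion and capillary electrophoresis; bidirectional fitting versus DMSO baseline.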

Assay [11] can be described thus: ATG_PXRE_CIS: Attagene CIS-FACTORIAL HepG2 Assay for human Pregnane X Receptor Element (PXRE) (AID 2282957). Particulars: HepG2 Attagene CIS-FACTORIAL PXRE reporter, mRNA; actives raise or lower the signal. In outline: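 Multiplexed cis-reporter assay in transiently transfected human HepG2 cells; 24 h chemical exposure. Reporter transcripts quantified by RT-PCR with fluorescent labeling and capillary electrophoresis.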

A short description of assay [12]: ATG_PPRE_CIS: Attagene CIS-FACTORIAL HepG2 Assay for human Peroxisome Proliferator-activated Response Element (PPRE) (AID 2282958). To be noted: HepG2 PPRE cis-element reporter, Attagene transcription factor profiling; actives raise or lower the signal. The essentials:
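Transcript-level reporter induction in transfected HepG2 cells after 24 h chemical exposure, quantified by fluorescence from RT-PCR products separated by capillary electrophoresis.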

A short description of assay [13]: ATG_RORE_CIS: Attagene CIS-FACTORIAL HepG2 Assay for human RAR-related Orphan Receptor Element (RORE) (AID 2282959). Particulars: HepG2 Attagene cis-factorial RORE reporter, mRNA; actives raise or lower the signal. In outline: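 Multiplexed reporter assay measuring mRNA induction from a cis promoter element in transiently transfected HepG2 cells after 24 h treatment. Detection via RT-PCR and capillary electrophoresis fluorescence; DMSO serves as baseline.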

The nature of assay [14]: ATG_Sox_CIS: Attagene CIS-FACTORIAL HepG2 Assay for human SRY-box transcription factor (SOX) (AID 2282960). To be noted: HepG2 Attagene cis-factorial SOX reporter, mRNA; actives raise or lower the signal. The essentials:
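Cells were transfected with reporter constructs under cis-regulatory promoters, then exposed to chemicals for 24 h. Reporter transcripts were quantified by fluorescence after RT-PCR and capillary electrophoresis; activity was fitted in both directions against DMSO.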

Assay [15] addresses Transcription factor Sp1 (Homo sapiens) (UniProt P08047). Put plainly: ATG_Sp1_CIS: Attagene CIS-FACTORIAL HepG2 Assay for human Specificity Protein 1 (Sp1) (AID 2282961). To be noted: HepG2 Sp1 cis-reporter transcription, actives raise or lower the signal. In outline:
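Measures mRNA induction of an Sp1-linked reporter in HepG2 cells 24 h post-dosing. Multiplexed reporters read by RT-PCR and capillary electrophoresis; DMSO serves as negative control and baseline.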

A short description of assay [16]: ATG_SREBP_CIS: Attagene CIS-FACTORIAL HepG2 Assay for human Sterol Regulatory Element Binding (SREBP) (AID 2282962). To be noted: HepG2 Attagene cis-factorial SREBP reporter, mRNA; actives raise or lower the signal. The essentials: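 HepG2 cells transiently transfected with multiplexed cis-element reporter units report endogenous transcription factor activity. After 24 h of chemical exposure, reporter mRNA was quantified by RT-PCR, 6-FAM labelling, HpaI digestion and capillary electrophoresis; bidirectional fits used DMSO as baseline.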

Assay [17] concerns the target Signal transducer and activator of transcription 3 (Homo sapiens) (UniProt P40763). As to the kind of experiment: ATG_STAT3_CIS: Attagene CIS-FACTORIAL HepG2 Assay for human Signal Transducer and Activator of Transcription 3 (STAT3) (AID 2282963). To be noted: HepG2, Attagene cis-factorial STAT3 reporter transcription; actives raise or lower the signal. In outline: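 After a 24 h compound incubation, total RNA from MRTU-transfected HepG2 cells was converted to cDNA and reporter sequences PCR-amplified, labelled and profiled by capillary electrophoresis. Gain and loss of signal were referenced to DMSO.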

Assay [18] can be described thus: ATG_TA_CIS: Attagene CIS-FACTORIAL HepG2 Assay for human TA Basal Promoter (AID 2282964). To be noted: HepG2 Attagene CIS-factorial TA basal promoter reporter; actives raise or lower the signal. In outline:
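HepG2 cells transiently transfected with multiple reporter units under cis promoter elements, reporting endogenous transcription factor activity; this endpoint tracks the TA basal promoter as background control. Reporter mRNA after 24 h dosing measured by RT-PCR/capillary electrophoresis; bidirectional fits versus DMSO.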

Assay [19] in a line: ATG_TCF_b_cat_CIS: Attagene CIS-FACTORIAL HepG2 Assay for human T-Cell-Factor with beta-catenin (TCF/b-cat) (AID 2282965). Particulars: HepG2 TCF/beta-catenin cis-reporter transcription, actives raise or lower the signal. In outline: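 Endogenous transcription factor activity is captured through cis-promoter reporter constructs transiently introduced into human HepG2 liver cells. Induced reporter mRNA is measured after 24 h and fitted bidirectionally relative to DMSO.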

Assay [20] in a line: ATG_GRE_CIS: Attagene CIS-FACTORIAL HepG2 Assay for human Glucocorticoid Response Elements (GRE) (AID 2282947). Particulars: HepG2 GRE cis-reporter, Attagene multiplex mRNA; actives raise or lower the signal. In outline: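 Assay uses human hepatoma HepG2 cells transfected with cis-promoter reporter units, exposed 24 h. mRNA from reporters detected by RT-PCR plus capillary electrophoresis; DMSO serves as negative control and baseline.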

Paired box protein Pax-6 (Homo sapiens), sequence (P26367 whole entry, looked up): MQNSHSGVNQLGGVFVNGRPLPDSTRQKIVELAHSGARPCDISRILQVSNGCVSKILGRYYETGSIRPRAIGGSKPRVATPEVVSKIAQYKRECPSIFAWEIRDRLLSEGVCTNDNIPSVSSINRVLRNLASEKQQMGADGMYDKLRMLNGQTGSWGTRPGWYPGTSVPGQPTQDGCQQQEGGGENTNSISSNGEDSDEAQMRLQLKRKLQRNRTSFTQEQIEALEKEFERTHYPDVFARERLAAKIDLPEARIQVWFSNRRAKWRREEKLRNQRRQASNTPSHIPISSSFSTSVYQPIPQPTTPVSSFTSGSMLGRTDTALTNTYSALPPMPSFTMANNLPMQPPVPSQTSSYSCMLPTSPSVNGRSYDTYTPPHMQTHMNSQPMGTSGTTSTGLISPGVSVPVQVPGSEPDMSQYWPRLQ
Hypoxia-inducible factor 1-alpha (Homo sapiens), sequence (Q16665 whole entry, looked up): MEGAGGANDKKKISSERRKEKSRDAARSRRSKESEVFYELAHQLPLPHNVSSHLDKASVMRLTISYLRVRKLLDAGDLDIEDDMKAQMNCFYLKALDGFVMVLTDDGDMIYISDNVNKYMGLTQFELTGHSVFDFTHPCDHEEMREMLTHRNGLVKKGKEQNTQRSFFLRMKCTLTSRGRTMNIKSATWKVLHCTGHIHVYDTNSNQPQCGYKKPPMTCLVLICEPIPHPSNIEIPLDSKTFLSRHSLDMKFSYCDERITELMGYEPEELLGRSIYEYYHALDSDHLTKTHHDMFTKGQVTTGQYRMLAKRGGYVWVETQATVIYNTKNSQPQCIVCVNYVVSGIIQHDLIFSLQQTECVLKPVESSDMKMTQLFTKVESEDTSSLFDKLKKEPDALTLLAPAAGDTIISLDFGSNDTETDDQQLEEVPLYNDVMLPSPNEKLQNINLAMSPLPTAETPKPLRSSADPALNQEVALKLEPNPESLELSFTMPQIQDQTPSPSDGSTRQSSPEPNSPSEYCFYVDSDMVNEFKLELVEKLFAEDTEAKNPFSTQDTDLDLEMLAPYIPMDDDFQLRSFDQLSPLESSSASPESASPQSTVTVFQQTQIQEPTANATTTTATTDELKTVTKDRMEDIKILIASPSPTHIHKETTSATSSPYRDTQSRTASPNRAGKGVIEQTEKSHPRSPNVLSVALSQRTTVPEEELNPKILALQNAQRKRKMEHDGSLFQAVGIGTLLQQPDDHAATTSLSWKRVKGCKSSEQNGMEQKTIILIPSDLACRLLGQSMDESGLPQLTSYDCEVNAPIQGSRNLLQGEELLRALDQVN
Heat shock factor protein 1 (Homo sapiens), sequence (Q00613 whole entry, looked up): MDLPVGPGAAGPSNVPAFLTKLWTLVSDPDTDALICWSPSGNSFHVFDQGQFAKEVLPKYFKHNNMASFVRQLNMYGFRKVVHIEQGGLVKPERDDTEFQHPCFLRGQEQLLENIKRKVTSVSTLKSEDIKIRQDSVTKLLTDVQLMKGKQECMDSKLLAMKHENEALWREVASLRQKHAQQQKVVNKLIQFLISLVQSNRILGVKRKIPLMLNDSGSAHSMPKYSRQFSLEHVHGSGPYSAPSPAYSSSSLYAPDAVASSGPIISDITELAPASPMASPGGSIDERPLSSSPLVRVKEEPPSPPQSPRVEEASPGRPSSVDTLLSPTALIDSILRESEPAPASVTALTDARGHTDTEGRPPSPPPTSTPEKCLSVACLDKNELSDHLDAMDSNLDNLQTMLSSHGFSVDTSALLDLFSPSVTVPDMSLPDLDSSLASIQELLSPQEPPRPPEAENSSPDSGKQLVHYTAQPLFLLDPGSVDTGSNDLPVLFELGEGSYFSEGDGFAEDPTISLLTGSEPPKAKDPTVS
Transcription factor Sp1 (Homo sapiens), sequence (P08047 whole entry, looked up): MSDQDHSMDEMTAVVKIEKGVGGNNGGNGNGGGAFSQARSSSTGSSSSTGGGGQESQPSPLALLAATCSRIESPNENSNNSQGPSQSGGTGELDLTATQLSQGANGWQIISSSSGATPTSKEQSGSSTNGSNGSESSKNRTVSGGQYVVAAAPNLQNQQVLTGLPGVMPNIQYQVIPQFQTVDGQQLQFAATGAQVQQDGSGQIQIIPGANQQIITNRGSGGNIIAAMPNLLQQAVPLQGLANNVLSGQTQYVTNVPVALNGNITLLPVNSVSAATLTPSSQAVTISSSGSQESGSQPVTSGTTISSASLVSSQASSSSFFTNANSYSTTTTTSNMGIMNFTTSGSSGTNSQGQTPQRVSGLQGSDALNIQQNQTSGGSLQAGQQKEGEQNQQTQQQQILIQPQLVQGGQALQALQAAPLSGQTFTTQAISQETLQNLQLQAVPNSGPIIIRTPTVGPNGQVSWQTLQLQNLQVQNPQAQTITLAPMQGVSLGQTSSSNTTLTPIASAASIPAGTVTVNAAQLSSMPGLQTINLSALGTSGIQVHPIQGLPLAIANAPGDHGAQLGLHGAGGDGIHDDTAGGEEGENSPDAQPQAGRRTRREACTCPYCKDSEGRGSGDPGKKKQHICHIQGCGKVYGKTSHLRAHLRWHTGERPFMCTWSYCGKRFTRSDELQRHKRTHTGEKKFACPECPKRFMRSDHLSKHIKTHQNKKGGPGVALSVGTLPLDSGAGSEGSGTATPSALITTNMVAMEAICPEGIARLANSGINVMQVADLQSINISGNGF
Signal transducer and activator of transcription 3 (Homo sapiens), sequence (P40763 whole entry, looked up): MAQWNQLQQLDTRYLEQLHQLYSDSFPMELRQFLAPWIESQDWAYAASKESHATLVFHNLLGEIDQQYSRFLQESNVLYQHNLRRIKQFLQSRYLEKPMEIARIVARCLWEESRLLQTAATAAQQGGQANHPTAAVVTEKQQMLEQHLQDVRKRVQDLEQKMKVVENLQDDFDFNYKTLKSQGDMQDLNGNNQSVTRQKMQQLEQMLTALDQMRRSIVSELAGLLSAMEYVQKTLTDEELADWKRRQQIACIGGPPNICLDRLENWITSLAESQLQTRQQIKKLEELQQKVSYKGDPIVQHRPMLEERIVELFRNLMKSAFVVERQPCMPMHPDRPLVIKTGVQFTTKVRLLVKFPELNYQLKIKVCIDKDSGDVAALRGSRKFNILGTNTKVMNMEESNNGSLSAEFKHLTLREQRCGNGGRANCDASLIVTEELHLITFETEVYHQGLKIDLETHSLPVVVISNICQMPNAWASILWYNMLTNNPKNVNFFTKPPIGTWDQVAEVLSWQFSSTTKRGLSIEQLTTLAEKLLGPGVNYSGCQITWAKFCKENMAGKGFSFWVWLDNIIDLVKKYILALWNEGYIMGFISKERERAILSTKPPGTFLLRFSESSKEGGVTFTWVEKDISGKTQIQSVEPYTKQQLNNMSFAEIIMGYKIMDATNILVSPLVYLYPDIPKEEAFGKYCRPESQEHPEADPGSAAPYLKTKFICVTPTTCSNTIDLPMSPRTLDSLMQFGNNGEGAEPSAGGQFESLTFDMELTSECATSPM
Hepatocyte nuclear factor 6 (Homo sapiens), sequence (Q9UBC0 whole entry, looked up): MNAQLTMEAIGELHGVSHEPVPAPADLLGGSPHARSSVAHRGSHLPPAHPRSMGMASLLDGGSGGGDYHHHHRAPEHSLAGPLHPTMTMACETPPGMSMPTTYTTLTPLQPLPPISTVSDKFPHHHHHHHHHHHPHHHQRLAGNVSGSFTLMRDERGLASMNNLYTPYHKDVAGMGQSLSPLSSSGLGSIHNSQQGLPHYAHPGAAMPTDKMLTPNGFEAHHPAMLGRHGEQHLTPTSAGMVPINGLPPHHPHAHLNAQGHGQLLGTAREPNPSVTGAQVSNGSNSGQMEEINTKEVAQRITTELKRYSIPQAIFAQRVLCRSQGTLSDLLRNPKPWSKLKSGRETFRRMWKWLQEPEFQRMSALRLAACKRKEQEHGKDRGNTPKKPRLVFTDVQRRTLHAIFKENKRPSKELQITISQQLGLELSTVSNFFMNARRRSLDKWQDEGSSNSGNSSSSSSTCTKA
Bile acid receptor (Homo sapiens), sequence (Q96RI1 whole entry, looked up, the tested form may be a part): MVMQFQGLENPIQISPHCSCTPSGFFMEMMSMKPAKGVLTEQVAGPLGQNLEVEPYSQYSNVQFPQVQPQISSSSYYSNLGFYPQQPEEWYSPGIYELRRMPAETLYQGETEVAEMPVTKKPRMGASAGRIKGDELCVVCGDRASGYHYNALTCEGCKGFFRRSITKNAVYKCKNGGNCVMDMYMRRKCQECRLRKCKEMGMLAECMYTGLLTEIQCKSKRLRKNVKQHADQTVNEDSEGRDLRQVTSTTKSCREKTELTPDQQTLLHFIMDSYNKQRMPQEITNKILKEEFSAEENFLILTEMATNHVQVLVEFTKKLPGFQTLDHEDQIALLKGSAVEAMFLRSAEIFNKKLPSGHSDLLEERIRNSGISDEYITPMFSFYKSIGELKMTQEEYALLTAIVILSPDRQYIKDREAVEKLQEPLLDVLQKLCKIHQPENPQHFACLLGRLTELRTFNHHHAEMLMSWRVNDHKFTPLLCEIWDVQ

For the compound `COCCCOCCCOC`, the compound was classed as inactive in assay [1], in [2], in assay [3], in [4], in assay [5] and in assay [6]. Moreover, the compound was classed as inactive in assay [7], in [8], in assay [9], in assay [10], in assay [11] and in [12]. Moreover, the call in [13], in assay [14], in assay [15], in assay [16], in assay [17] and in assay [18] was inactive. Also, the call in [19] was inactive.
With `NC(=O)c1ccccc1O`, the call in [1], in [20], in assay [3], in assay [4], in assay [5] and in assay [6] was inactive. In addition, the compound was called inactive in assay [7], in assay [8], in [10], in assay [11], in [12] and in assay [14]. Further, the outcome in assay [15], in assay [16], in [17] and in assay [19] was inactive.
For orientation: AC50 means the concentration giving half of the maximal activity seen. As for `C1CN(SSN2CCOCC2)CCO1`, the outcome in assay [1], in assay [20], in [2], in assay [3], in assay [5] and in assay [8] was inactive. Further, the compound was called inactive in assay [10], in [11], in assay [14], in [15], in assay [16] and in assay [17]. The result in [18] and in assay [19] was inactive. The concentration at half-maximal activity (AC50) in assay [7] was 44.4 µM (active).
For the compound `CCOC(F)(F)C(F)(F)C(F)(F)C(F)(F)F`, the result in [1], in [20], in assay [2], in assay [3], in [5] and in assay [6] was inactive. Further, the call in assay [7], in assay [8], in [9], in assay [10], in assay [13] and in [15] was inactive. Further, the compound was called inactive in assay [16], in assay [18] and in assay [19].
As to `CC(C)=CCCC(C)C=O` (stereo not drawn), the compound was classed as inactive in assay [1], in [2], in [3], in assay [4], in assay [5] and in [6]. Moreover, the compound was classed as inactive in assay [7], in [8], in assay [9], in assay [10], in assay [12] and in assay [13]. In addition, the call in assay [14], in [15], in assay [18] and in [19] was inactive. Also, the AC50 in assay [11] was 8.29 µM (active).
In the case of `Nc1ccc(N)c(Cl)c1`, the compound was classed as inactive in assay [1], in assay [20], in [3], in [8], in [14] and in assay [15]. The compound was called inactive in assay [17], in assay [18] and in assay [19]. The concentration at half-maximal activity (AC50) in assay [2] is 45.7 µM (active); in [6] it was 57.2 µM (active); in assay [7], 8.3 µM (active); in assay [9] it was 26.2 µM (active); in [10], 52.9 µM (active); in [11], 8.87 µM (active). Moreover, the AC50 in assay [16] is 43.7 µM (active).
Turning to `O=C(O)Cc1c(Cl)ccc(Cl)c1Cl`, the result in assay [1], in assay [2], in [3], in assay [4], in [5] and in [6] was inactive. The outcome in assay [7], in assay [8], in assay [9], in assay [10], in [11] and in assay [12] was inactive. The compound was called inactive in assay [13], in [14], in assay [15], in assay [16], in assay [17] and in assay [18]. In addition, the outcome in assay [19] was inactive.
In the case of `C=C1[C@H]2CC[C@@H]3[C@H]2C(C)(C)CCC[C@]13C`, the compound was called inactive in assay [1], in assay [20], in assay [3], in assay [5], in [6] and in assay [7]. The outcome in assay [8], in assay [9], in [10], in assay [12], in assay [15] and in [16] was inactive. The compound was classed as inactive in assay [17], in assay [18] and in assay [19]. In addition, the AC50 in assay [11] is 5.34 µM (active).
